These results are taken from PubChem BioAssay (NCATS).

Each structure is given as a SMILES string. Calls of active or inactive are those of the source. The call rests on the fitted dose curve.

The nature of this assay: qHTS drug screen for cell cycle checkpoint inhibitors in PARPi-resistant BRCA-mutant ovarian cancer cell lines. (AID 1963452). The conditions noted are these: PEO1/OlaR viability, CellTiter-Glo luminescence, 96 h; for Z-AUC: stronger effect = lower value. An outline of the steps:
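PEO1, PEO4 and PEO1/OlaR ovarian cancer cells, 600 per well, exposed 96 h at 37C to a dilution series. Viability read by CellTiter-Glo luminescence, normalized to DMSO and empty wells; activity summarized as Z-AUC.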
(In general: qHTS replaces the single test concentration by a dilution series.)

The mark [1] stands for this setting: measured here: PEO1 parental Z-AUC.
Potency means the concentration at half of the fitted maximal effect.

Regarding `Cc1ccccc1-n1c(Cn2nc(-c3cccc(O)c3)c3c(N)ncnc32)nc2cccc(C)c2c1=O`, the Z-AUC was -1.13 (inactive). The Z-AUC under setting [1] was -0.546. Moreover, the Z-AUC (measured here: PEO4 Z-AUC) was -0.912.

Regarding `CC(C)(OCc1nn(Cc2ccccc2)c2ccccc12)C(=O)O`, the Z-AUC was 1.03 (inactive). In addition, the Z-AUC under setting [1] is 1.11. Also, the Z-AUC (measured here: PEO4 Z-AUC) was found to be 1.54.

On to `N#CC1(c2cccc(C(=O)Nc3cc(Oc4ccc5nc(NC(=O)C6CC6)sc5n4)ccc3F)c2Cl)CC1`, for which the Z-AUC is -0.948 (inactive). Further, under setting [1], the Z-AUC was -1.21. Moreover, the Z-AUC (measured here: PEO4 Z-AUC) is -0.816.

As to `Cn1cnc(-c2cc3nccc(Oc4ccc(NC(=S)NC(=O)Cc5ccccc5)cc4F)c3s2)c1`, the Z-AUC was -0.0485 (inactive). The Z-AUC under setting [1] was determined as 0.327. In addition, the Z-AUC (measured here: PEO4 Z-AUC) was found to be 0.301.

Regarding `CC1CCN(c2cc(N3CCN(C)CC3)ccc2NC(=O)c2cc(C#N)c[nH]2)CC1`, the Z-AUC was -1.13 (inactive). The Z-AUC under setting [1] was -0.115. In addition, the Z-AUC (measured here: PEO4 Z-AUC) came to 0.801.

`CC1=C(CC(=O)O)c2cc(F)ccc2C1=Cc1ccc(S(C)=O)cc1` (configuration not stated): the Z-AUC was -0.123 (inactive). For the same compound, the Z-AUC under setting [1] was 0.811. Further, the Z-AUC (measured here: PEO4 Z-AUC) stood at 0.523.

For `CCCCCCCCCCCCCCCC(=O)O[C@H]1[C@@H](O)[C@@H](O)[C@@H]([C@H](NC(=O)[C@@H]2C[C@@H](CCC)CN2C)[C@H](C)Cl)O[C@@H]1SC`, the Z-AUC is 1.31 (inactive). Under setting [1], the Z-AUC was 0.604. Besides, the Z-AUC (measured here: PEO4 Z-AUC) was determined as 0.552.

For the compound `Cc1ccc(C2=Nc3ccc(Cl)cc3OC2)cc1`, the Z-AUC was 1.28 (inactive). Further, under setting [1], the Z-AUC was determined as 0.878. The Z-AUC (measured here: PEO4 Z-AUC) is 0.727.

As to `Cc1ccc(NC(=O)c2cccc(N(C)C)c2)cc1NC(=O)c1ccc(O)cc1`, the Z-AUC was 1.75 (inactive). For the same compound, under setting [1], the Z-AUC amounted to 1.05. For the same compound, the Z-AUC (measured here: PEO4 Z-AUC) was determined as 0.905.

For the compound `O[C@@H](COc1cccc2ncccc12)CN1CCN(C2c3ccccc3[C@@H]3[C@H](c4ccccc42)C3(F)F)CC1` (some centres not stated), the Z-AUC is -1.07 (inactive). Also, under setting [1], the Z-AUC is -1.13. In addition, the Z-AUC (measured here: PEO4 Z-AUC) was -0.777.

Regarding `COC(=O)Nc1ccc(-c2nc(N3CCOCC3)c3cnn(C4CCN(C(=O)OC)CC4)c3n2)cc1`, the Z-AUC was 0.0604 (inactive). Under setting [1], the Z-AUC was -0.0911. Further, where the note is “measured here: PEO4 Z-AUC”, the Z-AUC is -0.355.

As to `COc1cc2ncn(-c3cc(OCc4ccccc4S(C)(=O)=O)c(C#N)s3)c2cc1OC`, the Z-AUC is 0.942 (inactive). For the same compound, under setting [1], the Z-AUC is 0.779. For the same compound, the Z-AUC (measured here: PEO4 Z-AUC) turned out to be 0.362.

Consider `OC1CCC(Nc2ncc3nc(Nc4c(F)cc(F)cc4F)n([C@@H]4CCOC4)c3n2)CC1` (some centres not stated), for which the Z-AUC was 0.218 (inactive). Further, the Z-AUC under setting [1] is 0.89. Under “measured here: PEO4 Z-AUC”, the Z-AUC was determined as 0.44.

For the compound `CN1CCc2c(n(Cc3ccc(C(=O)NO)cc3)c3ccccc23)C1`, the Z-AUC was 0.742 (inactive). In addition, the Z-AUC under setting [1] turned out to be 0.892. For the same compound, the Z-AUC (measured here: PEO4 Z-AUC) was found to be 0.628.

On to `Cc1cccc(Nc2nc(N[C@@H]3CCCC[C@H]3N)ncc2C(N)=O)c1`, for which the Z-AUC was -0.597 (inactive). The Z-AUC under setting [1] is -0.615. Moreover, where the note is “measured here: PEO4 Z-AUC”, the Z-AUC is -0.03.

Turning to `CN[C@@H](C)[C@H]1[C@H](O)C[C@@]2(C)[C@@H]3CC[C@H]4C(C)(C)[C@@H](NC)CC[C@@]45C[C@@]35CC[C@]12C`, the Z-AUC was 0.117 (inactive). Besides, under setting [1], the Z-AUC was found to be 0.364. Also, for the setting “measured here: PEO4 Z-AUC”, the Z-AUC was 0.673.

For the compound `CC[C@H](CC#N)OC(=O)N[C@@H](C)c1cccc(NC(=O)Nc2ccc(-c3cnco3)c(OC)c2)c1`, the Z-AUC is 0.186 (inactive). The Z-AUC under setting [1] was -0.393. For the same compound, for the setting “measured here: PEO4 Z-AUC”, the Z-AUC is -0.852.

Take `CN1CCC(COc2cnc(-c3cccc(Cn4nc(-c5cccc(C#N)c5)ccc4=O)c3)nc2)CC1`: the Z-AUC was -0.437 (inactive). Also, the Z-AUC under setting [1] was -0.363. Further, where the note is “measured here: PEO4 Z-AUC”, the Z-AUC was -0.442.

As to `CCC(=O)NCC[C@@H]1CCc2ccc3c(c21)CCO3`, the Z-AUC was -0.993 (inactive). In addition, the Z-AUC under setting [1] was 1.01. For the same compound, where the note is “measured here: PEO4 Z-AUC”, the Z-AUC was 0.501.

On to `Cc1ccc(S(=O)(=O)Nc2nc3ccccc3nc2Nc2ccc3nsnc3c2)cc1`, for which the Z-AUC is -0.8 (inactive). Under setting [1], the Z-AUC is -0.564. Besides, under “measured here: PEO4 Z-AUC”, the Z-AUC was -0.705.

For `CC(C)Oc1cc(Nc2nc(N[C@@H](C)c3ccc(F)cn3)ncc2Cl)[nH]n1`, the Z-AUC was -1.59 (inactive). Also, under setting [1], the Z-AUC was -1.36. For the setting “measured here: PEO4 Z-AUC”, the Z-AUC was -0.661.

Take `CC1(C)CC(=O)c2c(C(F)(F)F)nn(-c3ccc(C(N)=O)c(NC4CCC(O)CC4)c3)c2C1` (configuration not stated): the Potency is 219 nM (active). The Z-AUC under setting [1] was -1.53. Also, the Z-AUC (measured here: PEO4 Z-AUC) is -1.31.

`COc1ccc2c(c1)c(C1=C(c3c[nH]c4ccccc34)C(=O)NC1=O)cn2CCCN(C)C`: the Z-AUC was -1.63 (inactive). The Z-AUC under setting [1] was -0.951. Further, the Z-AUC (measured here: PEO4 Z-AUC) was -1.4.

Turning to `Cc1csc(-c2nnc(Nc3ccc(Oc4ncccc4-c4ccnc(N)n4)cc3)c3ccccc23)c1`, the Z-AUC is -0.397 (inactive). For the same compound, under setting [1], the Z-AUC is -0.785. For the same compound, the Z-AUC (measured here: PEO4 Z-AUC) is -1.53.

Turning to `O=C(Nc1ccc(OC(F)(F)F)cc1)c1sccc1NCc1ccnc2ccccc12`, the Z-AUC is 0.246 (inactive). Under setting [1], the Z-AUC was -0.378. The Z-AUC (measured here: PEO4 Z-AUC) is -0.233.

For `CCN1CCN(c2ccc(Nc3cc(N(C)C(=O)Nc4c(Cl)c(OC)cc(OC)c4Cl)ncn3)cc2)CC1`, the Z-AUC was 0.0169 (inactive). For the same compound, the Z-AUC under setting [1] was -0.00584. The Z-AUC (measured here: PEO4 Z-AUC) worked out at 0.0335.

`Cc1ccc2c(c1)C(=O)[C@]1(O)CCN(c3ccccc3)C1=N2`: the Z-AUC was 1.54 (inactive). Moreover, the Z-AUC under setting [1] is 1.18. In addition, the Z-AUC (measured here: PEO4 Z-AUC) was found to be 1.07.

Take `COC1CCC(C(=O)c2ccc3nc4c(cc3c2)CCCO4)CC1` (configuration not stated): the Z-AUC is -0.16 (inactive). For the same compound, under setting [1], the Z-AUC is -0.298. In addition, the Z-AUC (measured here: PEO4 Z-AUC) was determined as 0.0226.

As for `NC(=O)c1ccc(N(C(N)=O)c2c(F)cccc2F)nc1-c1ccc(F)cc1F`, the Z-AUC was -0.305 (inactive). For the same compound, the Z-AUC under setting [1] was -0.387. The Z-AUC (measured here: PEO4 Z-AUC) amounted to 0.295.
